# Reference: the supplement of paper PMC10105736
# Values without a mark were called inactive.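 How the source made its calls: active = MAPPIT score above the 99th percentile of random reference set scores in the same batch; inactive = at or below it.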
# Legend:
# Assay in all cases: MAPPIT interaction score (arbitrary units); higher = stronger binary interaction signal, active = hit call of the paper
# Arts = details: MAPPIT configuration: N-N; pair source set: Finley_Y2H
# Protocol: (§1)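 MAPPIT in HEK293T cells: Drosophila bait and prey ORFs (from the FlyBi ORF collection) were co-transfected in quadruplicate, with two wells stimulated by erythropoietin. Interaction-dependent JAK-STAT activation was read out with a STAT-responsive firefly luciferase reporter. Positive calls use the 99th percentile of random reference set (RRS) scores within each batch […]. Batches Dvs01 and Dvs02 used the N-N configuration and Dvs04 the N-C configuration. Pairs come from FlyBi screens, CuraGen, DPiM, Finley Y2H, Lit-BM-16, Lit-BS-16 and RRS.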
# Pu = details: MAPPIT configuration: N-N; pair source set: screen_1
# Protocol: as §1
# Vinc = details: pair source set: Lit-BM-16
# Protocol: as §1
# BORCS6 = details: MAPPIT configuration: N-C; pair source set: screen_3
# Protocol: as §1
# BEAF-32 = details: MAPPIT configuration: N-N; pair source set: screen_1
# Protocol: as §1
# BicD = details: MAPPIT configuration: N-C; pair source set: Lit-BM-16
# Protocol: as §1
# Atg16 = details: MAPPIT configuration: N-C; pair source set: Lit-BM-16
# Protocol: as §1
# Atx-1 = details: MAPPIT configuration: N-C; pair source set: screen_4
# Protocol: as §1
# Arv1 = details: MAPPIT configuration: N-C; pair source set: RRS
# Protocol: as §1
# Bet1 = details: pair source set: Lit-BM-16
# Protocol: as §1
# 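Further: HEK293T cells with Epo stimulation, STAT-responsive firefly luciferase reporter, fold induction versus unstimulated cells divided by the larger fold induction of two negative controls lacking either bait or prey.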
binder,measurement,setting,value
CAP (protein) MEPGTIPSPVSAPVAAPVTPSAVAAPVQVVSPAAVAPAPAAPIAVTPVAPPPTLASVQPATVTIPAPAPIAAASVAPVASVAPPVVAAPTPPAASPVSTPPVAVAQIPVAVSAPVAPPVAATPTPVAPIPVAAPVIATPPVAASAPTPAAVTPVVSPVIATPPVVPANTTVPVAAPVAAVPAAVPVVAPVLAPAVAPAVAPVVAETPAPPPVAEIPVATIPECVAPLIPEVSVVATKPLAAAEPVVVAPPATETPVVAPAAASPHVSVAPAVETAVVAPVSASTEPPVAAATLTTAPETPALAPVVAESQVAANTVVATPPTPAPEPETIAPPVVAETPEVASVAVAETTPPVVPPVAAESIPAPVVATTPVPATLAVTDPDVTASAVPELPPVIAPSPVPSAVAETPVDLAPPVLPPVAAEPVPAVVAEETPETPAPASAPVTIAALDIPEVAPVIAAPSDAPAEAPSAAAPIVSTPPTTASVPETTAPPAAVPTEPIDVSVLSEAAIETPVAPPVEVTTEVAVADVAPPEAAADLIIEPVEPPAPIPDLLEQTTSVPAVEAAESTSSPIPETSLPPPNEAVASPEVAVAPITAPEPIPEPEPSLATPTEPIPVEAPVVIQEAVDAVEVPVTETSTSIPETTVEYPVAEKVLDPAITEAPVTTQEPDVANINDGAPATEITTPAVEIVTAAAEVSDTAIPLIDPPVPQEIAVAEIPETETKPAEVIVEQSTIPIEAPVPEVSKYAEPVISEAPAAEVPITAGDNPDNTSVGISEVVPTIAEKAVEEVPTSEIPEQSSSPSDSVPVAKITPLLRDLQTTDVSLLAIAATLDAIGEKLKDQKARNQQVMDRLCEIEKILGPPKSN,MAPPIT interaction score,Arts,0.381
same,MAPPIT interaction score,Pu,-0.205
same,MAPPIT interaction score,Vinc; MAPPIT configuration: N-C,2.37
same,MAPPIT interaction score,Vinc; MAPPIT configuration: N-N,2.53
Blos1 (protein) MLTSMVKEHHKEQAKRKQEQEVRRKEAIEASNELTQSLVDTLNVGVAQAYLNQKRLDAEAKQLHLGATNFAKQTHQWLQLIDQFSTALKDLGDVENWARSIEGDMHTINQTLELAYKASRATQTSSGAGTSLEASTSASASANPSAT,MAPPIT interaction score,BORCS6,2.8
Sry-delta (protein) MDTCFFCGAVDLSDTGSSSSMRYETLSAKVPSSQKTVSLVLTHLANCIQTQLDLKPGARLCPRCFQELSDYDTIMVNLMTTQKRLTTQLKGALKSEFEVPESGEDILVEEVEIPQSDVETDADAEADALFVELVKDQEESDTEIKREFVDEEEEEDDDDDDEFICEDVDVGDSEALYGKSSDGEDRPTKKRVKQECTTCGKVYNSWYQLQKHISEEHSKQPNHICPICGVIRRDEEYLELHMNLHEGKTEKQCRYCPKSFSRPVNTLRHMRMHWDKKKYQCEKCGLRFSQDNLLYNHRLRHEAEENPIICSICNVSFKSRKTFNHHTLIHKENRPRHYCSVCPKSFTERYTLKMHMKTHEGDVVYGVREEAPADEQQVVEELHVDVDESEAAVTVIMSDNDENSGFCLICNTNFENKKELEHHLQFDHDVVLK,MAPPIT interaction score,BEAF-32,4.3 (active)
BicD (protein) MSSASNNGPSADQSVQDLQMEVERLTRELDQVSSASAQSAQYGLSLLEEKSALQQKCEELETLYDNTRHELDITQEALTKFQTSQKVTNKTGIEQEDALLNESAARETSLNLQIFDLENELKQLRHELERVRNERDRMLQENSDFGRDKSDSEADRLRLKSELKDLKFRETRMLSEYSELEEENISLQKQVSSLRSSQVEFEGAKHEIRRLTEEVELLNQQVDELANLKKIAEKQMEEALETLQGEREAKYALKKELDGHLNRESMYHISNLAYSIRSNMEDNASNNSDGEEENLALKRLEADLSTELKSPDGTKCDLFSEIHLNELKKLEKQLESMESEKTHLTANLREAQTSLDKSQNELQNFMSRLALLAAHVDALVQLKKQIDVKEQGKEGGQKKDELEQQLRALISQYANWFTLSAKEIDGLKTDIAELQKGLNYTDATTTLRNEVTNLKNKLLATEQKSLDLQSDVQTLTHISQNAGQSLGSARSTLVALSDDLAQLYHLVCTVNGETPTRVLLDHKTDDMSFENDSLTAIQSQFKSDVFIAKPQIVEDLQGLADSVEIKKYVDTVSDQIKYLKTAVEHTIDMNKHKIRSEGGDALEKVNTEEMEELQEQIVKLKSLLSVKREQIGTLRNVLKSNKQTAEVALTNLKSKYENEKIIVSDTMSKLRNELRLLKEDAATFSSLRAMFAARCEEYVTQVDDLNRQLEAAEEEKKTLNQLLRLAVQQKLALTQRLEEMEMDREMRHVRRPMPAQRGTSGKSSFSTRPSSRNPASSNANPF,MAPPIT interaction score,BicD,-0.381
Atg5 (protein) MAHDREVLRMIWEGQIGICFQADRDEIVGIKPEPFYLMISRLSYLPLVTDKVRKYFSRYISAEHQDGAVWFDFNGTPLRLHYPIGVLYDLLHPEEDSTPWCLTIHFSKFPEDMLVKLNSKELLESHYMSCLKEADVLKHRGLVISAMQKKDHNQLWLGLVNEKFDQFWAVNRRLMEPYGDLESFKNIPLRIYTDDDFTYTQKLISPISVGGQKKSLADLMAELSTPVRRAVGCRTHGIDLHEETQLQWMSEHLSYPDNFLHLSVDYKDV,MAPPIT interaction score,Atg16,2.6
CG9132 (protein) MEYESVLIVKPEVFIYKIPPRASNRGYRAGDWNLKEPTWTGRMRLVAKGTAVVLKLEDKTSGALFANCPIDTYPGVAIEAVSDSSRYFVIRVQDDNGRSAFLGLGFGDRSDSFDLNVALQDHFKWVKNQEQIEKEKTEPKQELDLGFKEGETIKINMRITKKDGSEGSSRTGKNKGSSGVLPPPPGGLGKIAPPPAAAAANTTVRQSPGVSPAHRPAAGGSEWTDYASAGGNQGQQNSANANWVQF,MAPPIT interaction score,Atx-1,2.48
Drak (protein) MFTEKGIFPIGDGLLDVDADRLKGLLVSCPDINEIYEVEQTPFARGKFAAVRRAIHKNTGSHFAAKFLKRRRRAQSSDKEIKHEIAVLMLCEGEDNIVNLNAVHETRSDTALLLELATGGELQTILDNEECLTEAQARHCMREVLKALKFLHDRSIAHLDLKPQNILLAGERIEDGLKLCDFGISRVVCEGINVREMAGTPDYVAPEVLQYEPLSLLTDIWSVGVLTYVLLSGFSPFGGDTKQETFLNISQCALTFPDNLFGGVSPVAIDFIRRALRIKPNDRMNATGCLDHIWLKDDCSLDRQIYLQPQSDAEEEEEEDVDDDVEDEEEEEQVEEEEEETQNVEEPTTEAPQQQQQPVQQHQLAKSGQIHSKPTHNGHHRANSGGSISKIPIATSKLQSTPSSETTTAIHTLTSNSNGHVHKPTQIVTPTRRASDSDKENTYTATFVKKPVATIQLGSSNGIEDATVVATLTLFPDAPTTPKVIRKTPTGESNGSATSVKALVKKFQLEDSSGSAVARRSGGAVTSSSGLHSPTTTSVRLNSIRRASEPLTTVYKKQTSQNGCSSTSNPSSSPGSSPTTSGSTATLLIHSQRLGNSTAPASHCVAVPATATATSSASSSNSSSGKSTSAAHHLHHHHMHHHHHHHHHHVVIAAKNAAAVAATNNLSLDQGIIC,MAPPIT interaction score,Arv1,2.34
Gos28 (protein) MGGSSYDVLRKQARSLENEIDLKLVAFSKIGAGSGGGGSGGLGGVDTSPLLGEHVFDSLSEEIEQMLEKLSSLNESMSDLPASGAAAMHTLQRHREILQGYRQEFNKICANHTMRIEREELLRGSGLATSSGSPSISGLNRREMYLKESGHLNSASHLVNDQINIAIETRDHLHAQRQAFKRLQTRFNDISNRFPLISSLIQRINIKKRRDSLILGAVIGFCVILLLLYAFN,MAPPIT interaction score,Bet1; MAPPIT configuration: N-C,-0.272
same,MAPPIT interaction score,Bet1; MAPPIT configuration: N-N,-0.1
